Several values for one entry are separate records, joined by “and”; a condition that tells them apart may be missing. Identical values can stand only once. About 2,000 (36%) of roughly 5,500 compounds were called active. Roughly 18% stayed inconclusive and do not appear here. Cut-off read from the data, not from the text of the source: active = normalized growth mostly below about 0.91 (no sharp cut-off); inconclusive = no clear call, values can overlap the other calls; inactive = mostly above about 0.92. Some of the results follow.
Experiment: chemical genetic growth profiling, strain panel (AID 1159580);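 note: tested at 20 µM; growth read once vehicle control cultures reached saturation at 30 °C; 1 = growth at the plate median or of vehicle wells; lower values mean less growth of the strain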
Conditions: S. cerevisiae deletion strains, growth OD

Measured: normalized growth

COc1c2c(cc3occ(-c4ccc5c(c4)OCO5)c(=O)c13)OC(C)(C)C=C2
active: locus YDR392W, strain spt3, active compounds read low 0.644 | locus YGL086W, strain mad1, active compounds read low 0.889 | locus YHR142W, strain chs7, active compounds read low 0.857 | locus YKR001C, strain vps1, active compounds read low 0.895 | locus YNL071W, strain lat1, active compounds read low 0.89 | locus YOR184W, strain ser1, active compounds read low 0.795
inactive: locus YAL013W, strain DEP1, active compounds read low 0.989 | locus YAL021C, strain ccr4, active compounds read low 1 | locus YAL026C, strain drs2, active compounds read low 0.975 | locus YAL030W, strain snc1, active compounds read low 0.997 | locus YBL061C, strain skt5, active compounds read low 0.969 | locus YBR009C, strain hhf1, active compounds read low 0.966 | locus YBR021W, strain FUR4, active compounds read low 0.973 | locus YBR023C, strain chs3, active compounds read low 0.967 | locus YBR171W, strain sec66, active compounds read low 0.988 | locus YBR229C, strain ROT2, active compounds read low 0.987 | locus YBR231C, strain swc5, active compounds read low 0.989 | locus YBR279W, strain paf1, active compounds read low 1.03 | locus YCL011C, strain gbp2, active compounds read low 0.985 | locus YCL016C, strain dcc1, active compounds read low 0.994 | locus YCL029C, strain bik1, active compounds read low 0.961 | locus YCL061C, strain MRC1, active compounds read low 0.996 | locus YCL069W, strain vba3, active compounds read low 1 | locus YCR088W, strain abp1, active compounds read low 0.995 | locus YDL005C, strain med2, active compounds read low 1 | locus YDL035C, strain GPR1, active compounds read low 0.95 | locus YDL040C, strain nat1, active compounds read low 1.01 | locus YDL074C, strain BRE1, active compounds read low 0.901 | locus YDL101C, strain DUN1, active compounds read low 0.98 | locus YDL185W, strain tfp1, active compounds read low 0.943 | locus YDL192W, strain arf1, active compounds read low 0.918 | locus YDR001C, strain nth1, active compounds read low 0.994 | locus YDR069C, strain doa4, active compounds read low 0.991 | locus YDR101C, strain arx1, active compounds read low 0.925 | locus YDR137W, strain rgp1, active compounds read low 0.964 | locus YDR159W, strain sac3, active compounds read low 1.02 | locus YDR162C, strain NBP2, active compounds read low 0.993 | locus YDR195W, strain ref2 1.11 | locus YDR297W, strain sur2, active compounds read low 0.995 | locus YDR318W, strain mcm21, active compounds read low 0.962 | locus YDR334W, strain swr1, active compounds read low 1.01 | locus YDR335W, strain msn5, active compounds read low 1.02 | locus YDR388W, active compounds read low 0.973 | locus YDR502C, strain sam2, active compounds read low 0.926 | locus YEL003W, strain gim4, active compounds read low 1 | locus YEL037C, strain rad23, active compounds read low 1 | locus YEL061C, strain CIN8 (second series), active compounds read low 1.01 | locus YEL061C, strain CIN8, active compounds read low 0.992 | locus YER015W, strain faa2, active compounds read low 1 | locus YER016W, strain bim1, active compounds read low 1 | locus YER110C, active compounds read low 0.983 | locus YER111C, strain swi4, active compounds read low 1.01 | locus YER155C, strain BEM2 (second series), active compounds read low 0.936 | locus YER155C, strain BEM2, active compounds read low 0.992 | locus YER167W, strain BCK2, active compounds read low 0.984 | locus YFR010W, strain ubp6, active compounds read low 0.989 | locus YGL078C, strain dbp3, active compounds read low 0.929 | locus YGL167C, strain pmr1, active compounds read low 1 | locus YGL173C, strain kem1, active compounds read low 0.996 | locus YGL227W, strain vid30, active compounds read low 1 | locus YGL240W, strain doc1, active compounds read low 0.998 | locus YGL248W, strain PDE1, active compounds read low 0.998 | locus YGL253W, strain hxk2, active compounds read low 0.936 | locus YGR078C, strain PAC10, active compounds read low 0.982 | locus YGR135W, strain pre9, active compounds read low 0.98 | locus YGR252W, strain gcn5, active compounds read low 0.983 | locus YHR013C, strain ard1, active compounds read low 0.986 | locus YHR027C, strain rpn1, active compounds read low 0.993 | locus YHR030C, strain SLT2, active compounds read low 0.992 and 1.01 | locus YHR079C, strain IRE1 (second series), active compounds read low 0.952 | locus YHR079C, strain IRE1, active compounds read low 0.983 | locus YHR094C, strain hxt1, active compounds read low 0.977 | locus YHR129C, strain ARP1, active compounds read low 0.988 | locus YHR200W, strain rpn10, active compounds read low 0.949 | locus YIL066C, strain RNR3, active compounds read low 0.965 | locus YIL073C, strain SPO22, active compounds read low 0.941 | locus YIL125W, strain kgd1, active compounds read low 0.96 | locus YIR030C, strain dcg1, active compounds read low 0.97 | locus YJL092W, strain hpr5, active compounds read low 0.99 | locus YJL095W, strain BCK1 (second series), active compounds read low 0.997 | locus YJL095W, strain BCK1, active compounds read low 0.981 and 1.01 | locus YJL115W, strain asf1, active compounds read low 1.02 | locus YJL129C, strain trk1, active compounds read low 0.937 | locus YJL134W, strain LCB3, active compounds read low 0.992 | locus YJL154C, strain vps35, active compounds read low 1.02 | locus YJL164C, strain tpk1, active compounds read low 0.981 | locus YJL166W, strain qcr8, active compounds read low 0.973 | locus YJL168C, strain set2, active compounds read low 0.972 | locus YJL187C, strain SWE1 (second series), active compounds read low 0.975 | locus YJL187C, strain SWE1, active compounds read low 1 | locus YJR043C, strain POL32, active compounds read low 0.999 | locus YJR066W, strain TOR1, active compounds read low 0.955 | locus YJR075W, strain HOC1, active compounds read low 0.976 | locus YKL009W, strain mrt4, active compounds read low 0.885 | locus YKL068W, active compounds read low 0.959 | locus YKL085W, strain MDH1 (second series), active compounds read low 0.965 | locus YKL085W, strain MDH1, active compounds read low 0.965 | locus YKL160W, strain elf1, active compounds read low 0.965 | locus YKL190W, strain CNB1, active compounds read low 0.984 | locus YKR026C, strain gcn3, active compounds read low 0.999 | locus YKR091W, strain srl3, active compounds read low 1 | locus YLL001W, strain dnm1, active compounds read low 0.989 | locus YLL026W, active compounds read low 1 | locus YLL041C, strain sdh2, active compounds read low 0.996 | locus YLR027C, strain aat2, active compounds read low 0.971 | locus YLR039C, strain RIC1, active compounds read low 0.939 | locus YLR058C, strain SHM2, active compounds read low 1 | locus YLR102C, strain apc9, active compounds read low 0.963 | locus YLR113W, strain HOG1, active compounds read low 0.995 | locus YLR221C, strain rsa3, active compounds read low 0.948 | locus YLR258W, strain gsy2, active compounds read low 0.989 | locus YLR262C, strain YPT6 (second series), active compounds read low 0.94 | locus YLR262C, strain YPT6, active compounds read low 0.937 | locus YLR268W, strain sec22, active compounds read low 0.905 | locus YLR320W, strain mms22, active compounds read low 0.928 | locus YLR330W, strain CHS5, active compounds read low 0.981 | locus YLR342W, strain FKS1 (second series), active compounds read low 0.963 | locus YLR342W, strain FKS1, active compounds read low 0.989 | locus YLR357W, strain rsc2, active compounds read low 1.02 | locus YLR370C, strain arc18, active compounds read low 1 | locus YLR371W, strain rom2, active compounds read low 0.944 | locus YLR384C, strain iki3, active compounds read low 1.01 | locus YLR418C, strain cdc73, active compounds read low 0.87 | locus YML016C, strain PPZ1, active compounds read low 1 | locus YML032C, strain rad52, active compounds read low 0.999 | locus YML120C, strain ndi1, active compounds read low 0.987 | locus YML124C, strain tub3, active compounds read low 0.979 | locus YMR058W, strain fet3, active compounds read low 0.987 | locus YMR078C, strain ctf18, active compounds read low 0.986 | locus YMR125W, strain sto1, active compounds read low 1.01 | locus YMR129W, active compounds read low 1.01 | locus YMR205C, strain PFK2, active compounds read low 0.946 | locus YMR223W, strain ubp8, active compounds read low 0.97 | locus YMR231W, strain pep5, active compounds read low 1.01 | locus YMR263W, strain SAP30, active compounds read low 0.97 | locus YMR307W, strain GAS1, active compounds read low 1.05 | locus YNL067W, strain RPL9B, active compounds read low 0.986 | locus YNL128W, strain TEP1, active compounds read low 0.943 | locus YNL153C, strain GIM3, active compounds read low 0.993 | locus YNL183C, strain NPR1, active compounds read low 0.933 | locus YNL209W, strain ssb2, active compounds read low 1.02 | locus YNL233W, strain BNI4, active compounds read low 0.954 | locus YNL248C, strain rpa49, active compounds read low 0.963 | locus YNL250W, strain rad50, active compounds read low 0.925 | locus YNL271C, strain bni1, active compounds read low 0.98 | locus YNL298W, strain CLA4, active compounds read low 0.962 | locus YNL307C, strain MCK1, active compounds read low 0.952 | locus YNL322C, strain KRE1 (second series), active compounds read low 1.02 | locus YNR049C, strain mso1, active compounds read low 1 | locus YNR052C, strain pop2, active compounds read low 0.99 | locus YOL012C, strain htz1 1.17 | locus YOL147C, strain pex11, active compounds read low 0.949 | locus YOR001W, strain rrp6, active compounds read low 0.957 | locus YOR061W, strain CKA2, active compounds read low 0.997 | locus YOR069W, strain VPS5, active compounds read low 0.991 | locus YOR070C, strain gyp1, active compounds read low 0.992 | locus YOR080W, strain dia2, active compounds read low 1.02 | locus YOR083W, strain WHI5, active compounds read low 0.961 | locus YOR106W, strain vam3, active compounds read low 0.975 | locus YOR136W, strain idh2, active compounds read low 0.958 | locus YOR144C, strain elg1, active compounds read low 0.984 | locus YOR231W, strain MKK1, active compounds read low 1.02 | locus YOR265W, strain rbl2, active compounds read low 0.999 | locus YOR270C, strain vph1, active compounds read low 0.817 | locus YOR290C, strain snf2, active compounds read low 0.91 | locus YOR316C, strain cot1, active compounds read low 0.986 | locus YPL051W, strain arl3, active compounds read low 0.973 | locus YPL055C, strain LGE1, active compounds read low 0.926 | locus YPL078C, strain atp4, active compounds read low 0.952 | locus YPL106C, strain sse1, active compounds read low 1.02 | locus YPL240C, strain hsp82, active compounds read low 0.997 | locus YPL256C, strain CLN2, active compounds read low 0.997 | locus YPR119W, strain clb2, active compounds read low 0.964 | locus YPR141C, strain kar3, active compounds read low 0.979 | locus YPR163C, strain tif3, active compounds read low 0.978 | locus YPR167C, strain met16, active compounds read low 0.956 | strain wtn01, active compounds read low 0.911
